Among the data in PubChem BioAssay (EPA / NIEHS) are outcome and AC50 values, retold here.

In general, AC50 refers to the concentration giving half of the maximal activity seen.

Assay [1] in a line: IUF_NPC1_cytotoxicity_72hr: Cytotoxicity Assessment at 72 hours in the Leibniz Research Institute for Environmental Medicine (IUF) Neural Progenitor Cell Proliferation Assay (NPC1) (AID 2284332; active = hit-call score of the fitted dose curve at least 0.9, where 1 is the maximum;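 note: rising LDH signal means more cytotoxicity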). The essentials:
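hNPC spheres (fetal brain, gestational week 16-19) grown under proliferative EGF/FGF conditions, pH 7.2-7.6, were treated continuously for 72 h. Cytotoxicity came from LDH-coupled resazurin fluorescence in each well's supernatant.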

Assay [2] can be described thus: CCTE_Mundy_HCI_iCellGluta_NOG_NeuronCount: CCTE's Neurite Outgrowth Assay in iCellGluta cells for Neuron Count, Mundy Lab (AID 2284340; active = hit-call score of the fitted dose curve at least 0.9, where 1 is the maximum;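 note: cells fixed about 48 h after compound addition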). A digest of the protocol:
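Neuron count read by automated high-content imaging of Hoechst 33342 and betaIII-tubulin/Alexa Fluor-488 labelling in human iPSC glutamatergic neurons. Activity fitted relative to DMSO.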

A short description of assay [3]: CCTE_Mundy_HCI_iCellGluta_NOG_NeuriteCount: CCTE's Neurite Outgrowth Assay in iCellGluta cells for Neurite Count, Mundy Lab (AID 2284342; active = hit-call score of the fitted dose curve at least 0.9, where 1 is the maximum;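 note: chemical exposure about 48 hours starting 2 hours after plating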).
Assay [4] in a line: CCTE_Deisenroth_5AR_NBTE_acceptor: CCTE's 5alpha-reductase NanoBRET Target Engagement Assay - Autofluorescence Screen, Deisenroth Lab (AID 2284321).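 Note: compound fluorescence in the acceptor channel under 460 nm excitation flags autofluorescence artifacts.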 As to conditions: actives raise or lower the signal. A digest of the protocol:
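Using three independent plate-reader runs, nominal 100 uM chemicals were checked for intrinsic fluorescence (ex 460 nm). DMSO defined the baseline for bidirectional fitting.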
(In general: In BRET a luciferase serves as donor, and the signal depends on an acceptor being close.)

In assay [5] the test system is SRD5A2 (gene 6716). Kind of assay: CCTE_Deisenroth_5AR_NBTE_ratio: CCTE's 5alpha-reductase NanoBRET Target Engagement Assay - Ratio, Deisenroth Lab (AID 2284322). The conditions noted are these: actives raise or lower the signal. The essentials:
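Reverse-transfect HEK293T with pNLF1-C-SRD5A2, express 20 h. Pre-incubate cells with chemical 3 h (8-point series, 10 nM - 29.9 uM, duplicate). Add testosterone tracer, 2 h more. Add substrate/inhibitor, read donor and acceptor emission.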

In assay [6] the test system is SERPINA7 (gene 6906). Kind of assay: CCTE_GLTED_hTBG: CCTE's human Thyroxine-binding Globulin (TBG) Inhibition Assay, Great Lakes Toxicology and Ecology Division (GLTED) Lab (AID 2284343; active = hit-call score of the fitted dose curve at least 0.9, where 1 is the maximum;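 note: active chemicals lower fluorescence versus DMSO baseline by displacing probe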). A digest of the protocol:
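Measures how far test chemicals displace ANSA bound to purified human TBG. The read-out is fluorescence at 380 nm excitation and 475 nm emission, taken after 2 h of incubation.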

A short description of assay [7]: TAMU_PeakParms_SingleDonor1434_Asystole: Texas A&M University (TAMU) 1.5-hr Human Induced Pluripotent Stem Cell (iPSC)-derived Cardiomyocytes Calcium (Ca+2) Flux Assay for Cardiotoxicity: Asystole (quiescence of beating) (AID 2284328; active = hit-call score of the fitted dose curve at least 0.9, where 1 is the maximum). A digest of the protocol:
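Human iPSC-derived cardiomyocytes (donor 1434) were exposed to 0.2, 1, 10 and 100 uM compound in 0.5% DMSO for 90 min at 37C. Ca2+-dye fluorescence gave average peak frequency; POD is EC95, a 95% beat-rate drop versus DMSO.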

The nature of assay [8]: Tanguay_ZF_120hpf_MO24: Oregon State University Tanguay Lab 24 Hour Post-fertilization zebrafish Assay for Mortality (AID 2284389). The essentials:
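Dechorionated wild-type zebrafish embryos, 1 per well, statically exposed from 6 hpf at 28C, 0.64% DMSO final. Mortality scored as binary present/absent at 24 hpf by brightfield microscopy, relative to DMSO.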

Assay [9] in a line: Tanguay_ZF_120hpf_DP24: Oregon State University Tanguay Lab 24 Hour Post-fertilization zebrafish Assay for Delayed Development (AID 2284390). A digest of the protocol:
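Dechorionated 5D wild-type zebrafish embryos exposed statically from 6 hpf, one per well, 0.64% DMSO final, 28 C, sealed and dark. Developmental progression scored at 24 hpf by brightfield as binary present/absent; dead embryos excluded.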

Assay [10] can be described thus: Tanguay_ZF_120hpf_CRAN: Oregon State University Tanguay Lab 120 Hour Post-fertilization zebrafish Assay for Craniofacial Malformation (AID 2284397). A digest of the protocol: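 Dechorionated Tropical 5D wild-type zebrafish embryos, one per well, were statically exposed from 6 to 120 hpf at 28C in 0.64% DMSO, with 5uM trimethyltin chloride as positive control. Craniofacial malformation was scored present/absent by brightfield microscopy, relative to DMSO.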

A short description of assay [11]: Tanguay_ZF_120hpf_AXIS: Oregon State University Tanguay Lab 120 Hour Post-fertilization zebrafish Assay for Axial Malformation (AID 2284398). A digest of the protocol: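 Dechorionated 5D wild-type zebrafish embryos exposed statically, one per well, from 6 to 120 hpf at 28C, 0.64% DMSO. Axial malformation scored as present/absent by brightfield microscopy at 120 hpf; dead embryos not scored.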

A short description of assay [12]: Tanguay_ZF_120hpf_MORT: Oregon State University Tanguay Lab 120 Hour Post-fertilization zebrafish Assay for Mortality (AID 2284399). The essentials:
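Dechorionated wild-type Tropical 5D zebrafish embryos, one per well from 6 hpf, static exposure to 120 hpf at 28C in sealed dark plates, 0.64% DMSO final. Mortality scored as binary by brightfield at 24 and 120 hpf.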

Assay [13] can be described thus: Tanguay_ZF_120hpf_EDEM: Oregon State University Tanguay Lab 120 Hour Post-fertilization zebrafish Assay for Edema Malformation (AID 2284400). A digest of the protocol:
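Dechorionated Tropical 5D wild-type embryos, one per well, statically exposed from 6 to 120 hpf at 28C in 0.64% DMSO. Edema scored present/absent by brightfield microscopy at 120 hpf; dead embryos not scored; fit versus DMSO.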

Assay [14] in a line: VALA_TUBIPS_Antagonist_CellCount: Viability Assessment in the VALA Sciences human iPS-derived Endothelial Tubule Formation (TUBIPS) Antagonism Assay (AID 2284335; active = hit-call score of the fitted dose curve at least 0.9, where 1 is the maximum).
A short description of assay [15]: VALA_MIGHUV1_ScratchOnly_WoundArea: VALA Sciences human Umbilical Vein Endothelial Cell Migration (MIGHUV) Assay, Area of Scratch Wound Inhibited Recovery (AID 2284336; active = hit-call score of the fitted dose curve at least 0.9, where 1 is the maximum). The essentials: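 HUVEC monolayers (9000 cells/well) were scratched after 24 h, dosed within 30 min (six concentrations, triplicate, 0.1% DMSO), allowed 24 h recovery, then fixed. Hoechst-stained nuclei in the wound imaged; cytochalasin D as reference.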

A short description of assay [16]: VALA_TUBIPS_Agonist_CellCount: Viability Assessment in the VALA Sciences human iPS-derived Endothelial Tubule Formation (TUBIPS) Agonism Assay (AID 2284338; active = hit-call score of the fitted dose curve at least 0.9, where 1 is the maximum).

SMILES strings stand for the structures. Values joined by “and” are separate entries in the source; they are usually repeats but may differ in a detail not shown here. Equal entries are not always repeated. Records with an inconclusive call do not appear. Some compounds were tested as several samples or in several runs, with calls that do not always agree. Active and inactive are the calls of the source. Rule for the calls, unless noted: active = hit-call score of the fitted dose curve at least 0.9, where 1 is the maximum; inactive = score below 0.9.

Take `CC1(C)C(C=C(Cl)Cl)C1C(=O)OC(C#N)c1ccc(F)c(Oc2ccccc2)c1` (stereo not drawn): the call in [1], in assay [2] and in assay [3] was inactive. The results for the AC50 in [2] and in assay [3] were 49.9 µM (active) and 22.3 µM (active), respectively.
On to `CC(C)N(C(=O)COc1nnc(C(F)(F)F)s1)c1ccc(F)cc1`, for which the outcome in [1], in [2] and in assay [3] was inactive.
Consider `CCCN(CCC)c1c([N+](=O)[O-])cc(C(F)(F)F)cc1[N+](=O)[O-]`, for which the molecule was classed as inactive in assay [4] and in assay [5]. In addition, the half-maximal activity concentration (AC50) in assay [6] was 5.16 µM (active).
Regarding `O=C(NC(=O)c1c(F)cccc1F)Nc1ccc(OC(F)(F)C(F)OC(F)(F)F)c(Cl)c1` (stereo not drawn), in assay [6], the AC50 was 25 µM (active).
In the case of `CCC(C)(NC(=O)c1cc(Cl)c(C)c(Cl)c1)C(=O)CCl` (stereo not drawn), the molecule was called inactive in assay [4] and in assay [5].
For the molecule `O=C(O)COc1ccc(Cl)cc1Cl`, the call in assay [1] and in assay [3] was inactive.
With `COP(=S)(OC)Oc1ccc([N+](=O)[O-])cc1`, the outcome in assay [1] and in [2] was inactive. Also, in assay [3], the AC50 was 23.4 µM (active).
On to `O=S1OCC2C(CO1)C1(Cl)C(Cl)=C(Cl)C2(Cl)C1(Cl)Cl` (stereo not drawn), for which the call in assay [4], in [5], in assay [7] and in assay [1] was inactive. Moreover, the AC50 in assay [2] is 13.8 µM (active); in [3] it was 23 µM (active).
For the molecule `CCC(C)Nc1c([N+](=O)[O-])cc(C(C)(C)C)cc1[N+](=O)[O-]` (stereo not drawn), the call in assay [4] and in assay [5] was inactive. In addition, the AC50 in [6] is 22.3 µM (active).
With `O=C(O)C(F)(F)C(F)(F)C(F)(F)C(F)(F)C(F)(F)C(F)(F)C(F)(F)F`, the result in assay [1], in assay [2], in assay [3], in assay [8], in assay [9] and in assay [10] was inactive. The call in assay [11], in assay [12] and in assay [13] was inactive.
For `O=S(=O)(O)C(F)(F)C(F)(F)C(F)(F)C(F)(F)C(F)(F)C(F)(F)C(F)(F)C(F)(F)F`, the AC50 in [1] is 3.31 µM (active); in assay [10], 32.7 µM (active) and 91 µM (active); in assay [11], 37.8 µM (active); in assay [12], 22.5 µM (active); in [13], 32.7 µM (active) and 35.6 µM (active). Besides, the molecule was classed as inactive in assay [1], in [14], in assay [15], in assay [16], in assay [2] and in assay [3]. Further, the outcome in [8], in assay [9], in assay [11] and in assay [12] was inactive.
`CC(C)OC(=O)Nc1cccc(Cl)c1`: the AC50 in [6] was 34.7 µM (active).
